SMILES strings stand for the structures. About 980 (39%) of roughly 2,500 compounds were called active.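 How the source made its calls: active means mean inhibition at 5 µM reaching about 45% (limit read from the data); inactive means the rest.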 Shown is part of a subset that was picked to be rich in actives.

The experiment can be described thus: blockers of Gli reporter signaling – single concentration, luciferase luminescence, Sufu-KO-LIGHT cells, confirmation (AID 602428).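 Further: plate controls were DMSO-treated cells for no effect and wells lacking cells for full effect.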 The note with it: at 5 µM, hits give high values.
Broadly, the inhibition is the change of the read-out against control, counted positive when it falls. Consider `CCOc1cccc(=NC2CCCCC2)c2c(C)[nH]c(C)c12`, for which the inhibition is 86.4% (active).
